In PubChem BioAssay AID624138 (Broad Institute, 2012):
The campaign covered roughly 17,000 compounds. About 35 (0.2%) were called active.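 How the source made its calls: active means compounds whose four printed spots each show fluorescence over background unusually high for their array block, chance value under 7%; inactive means the rest.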 This excerpt belongs to a sample that is enriched for actives.

target: Signal transducer and activator of transcription 3 (Homo sapiens) (UniProt P40763); assay: small molecules binding His-tagged STAT3 – biochemical, small molecule microarray, single point, set 2, primary screen (AID 624138); conditions: anti-His fluorescence
Sequence (P40763 whole entry, looked up): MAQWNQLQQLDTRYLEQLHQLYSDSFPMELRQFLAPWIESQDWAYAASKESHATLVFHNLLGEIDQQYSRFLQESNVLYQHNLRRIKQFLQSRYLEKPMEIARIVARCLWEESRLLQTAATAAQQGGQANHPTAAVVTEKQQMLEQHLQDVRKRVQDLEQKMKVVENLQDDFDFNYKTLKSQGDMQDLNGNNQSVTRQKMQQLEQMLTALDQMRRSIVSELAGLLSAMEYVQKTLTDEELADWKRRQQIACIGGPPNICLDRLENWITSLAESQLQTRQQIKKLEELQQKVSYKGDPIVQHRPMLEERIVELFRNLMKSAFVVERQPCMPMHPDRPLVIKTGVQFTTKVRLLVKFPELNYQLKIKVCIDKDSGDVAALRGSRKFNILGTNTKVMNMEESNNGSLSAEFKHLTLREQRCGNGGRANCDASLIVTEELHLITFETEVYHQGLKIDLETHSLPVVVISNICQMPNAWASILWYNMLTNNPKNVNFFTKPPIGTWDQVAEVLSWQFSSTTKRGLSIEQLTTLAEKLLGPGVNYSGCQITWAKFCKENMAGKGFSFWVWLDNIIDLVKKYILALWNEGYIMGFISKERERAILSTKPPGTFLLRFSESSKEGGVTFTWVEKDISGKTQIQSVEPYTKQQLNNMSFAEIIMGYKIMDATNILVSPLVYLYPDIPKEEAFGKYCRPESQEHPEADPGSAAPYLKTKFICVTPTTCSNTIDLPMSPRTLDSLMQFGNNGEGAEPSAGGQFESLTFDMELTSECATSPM

outcome, inactive:
C[C@@H]1CN([C@@H](C)CO)C(=O)CCCn2cc(nn2)CO[C@H]1CN(C)Cc1cccc2c1OCCCO2
C[C@@H]1CN([C@H](C)CO)C(=O)Cc2cc(NC(=O)CCCN(C)C)ccc2O[C@@H]1CN(C)S(=O)(=O)c1cccs1
COc1ccc(S(=O)(=O)Nc2ccc3c(c2)C(=O)N([C@H](C)CO)C[C@@H](C)[C@@H](CN(C)Cc2ccccc2)O3)cc1
C=CCn1c(SCc2nc3ccccc3[nH]2)nnc1-c1ccccc1
COCCCNC(=O)[C@@]1(Cc2ccccc2)COC(c2ccc(OCCCO)cc2)=N1
Cc1noc(C)c1NC(=O)Nc1ccc2c(c1)C(=O)N([C@@H](C)CO)C[C@H](C)[C@@H](CN(C)C(=O)C1CCCCC1)OCCCC[C@@H](C)O2
Cc1ccc(N(C(=O)COc2ccccc2[N+](=O)[O-])C2C=CS(=O)(=O)C2)cc1 (centres undefined)
C[C@H]1CCCCO[C@@H](CN(C)C(=O)c2ccccc2)[C@@H](C)CN([C@@H](C)CO)C(=O)c2cc(NS(=O)(=O)c3cccs3)ccc2O1
Cc1ccc(-n2c(SCC(=O)c3ccccc3)nnc2-c2ccncc2)cc1C
CCOC(=O)c1ccc(COC(=O)c2cc(=O)[nH]c3ccccc23)o1
COc1ccc(C#Cc2ccc3c(c2)[C@]2(C(=O)N3)[C@H](c3ccccc3OCCO)N3[C@H](c4ccccc4)[C@H](c4ccccc4)OC(=O)[C@H]3[C@@H]2C(=O)N2CCCCCCC2)cc1
CC[C@@H]1Cc2cc(O)ccc2C2=C1c1ccc(O)cc1C[C@H]2CC
COc1c(Br)cc2c(cc(C)n2-c2ccccc2)c1OCC(O)CNC(C)C (centres undefined)
C[C@H](CO)N1C[C@H](C)[C@H](CN(C)Cc2ccc(C(=O)O)cc2)Oc2c(NC(=O)C3CCOCC3)cccc2C1=O
CCO[C@@H]1OC(C(=O)N2CCOCC2)=C[C@H](C)[C@H]1CCCO
O=C(O)CCC(=O)Nc1ccc(-c2nc3ccccc3o2)cc1
C[C@H]1CCCCO[C@@H](CN(C)Cc2ccccc2)[C@@H](C)CN([C@@H](C)CO)C(=O)c2cc(NC(=O)CCCN(C)C)ccc2O1
C[C@@H]1CCCCO[C@@H](CN(C)C)[C@@H](C)CN([C@H](C)CO)C(=O)c2cc(NC(=O)c3ccncc3)ccc2O1
O=[N+]([O-])c1ccccc1/C=C/CN1CCC(O)CC1
CCCN(C)C[C@@H]1Oc2ncc(C#Cc3ccccc3)cc2C(=O)N([C@H](C)CO)C[C@@H]1C
O=C(c1cc2ccccc2oc1=O)N(Cc1ccc(F)cc1)Cc1ccco1
COc1ccc(CCNc2nc(C)cc(C)n2)cc1OC
CC(Oc1ccccc1)C(=O)N[C@@H]1C(=O)N2[C@@H]1SC(C)(C)[C@@H]2C(=O)O (some centres undefined)
C[C@H]1CN([C@@H](C)CO)C(=O)c2cc(NS(=O)(=O)c3cn(C)cn3)ccc2O[C@H]1CN(C)CC1CCCCC1
C[C@@H]1CN([C@@H](C)CO)C(=O)c2cc(NC(=O)Nc3ccc4c(c3)OCO4)ccc2O[C@@H]1CN(C)C(=O)Nc1ccc2c(c1)OCO2
C[C@@H]1CCCCO[C@@H](CN(C)C(=O)c2ccccc2)[C@H](C)CN([C@@H](C)CO)C(=O)c2cc(NS(=O)(=O)c3cn(C)cn3)ccc2O1
Cc1noc(C)c1NC(=O)Nc1cccc2c1O[C@H](CN(C)C(=O)Nc1c(C)noc1C)[C@@H](C)CN([C@@H](C)CO)C2=O
C[C@@H]1CN([C@H](C)CO)C(=O)CCCn2cc(nn2)CO[C@@H]1CN(C)C(=O)Nc1ccc2c(c1)OCO2
Cc1ccc(S(=O)(=O)N(C)C[C@H]2Oc3ccc(NC(=O)CCC(F)(F)F)cc3C(=O)N([C@@H](C)CO)C[C@H]2C)cc1
C[C@@H]1CCCCO[C@H](CN(C)C(=O)Nc2cccc3ccccc23)[C@@H](C)CN([C@H](C)CO)C(=O)c2cc(NS(=O)(=O)c3cccs3)ccc2O1
CCN(CCCCOC(=O)c1ccc(OC)c(OC)c1)C(C)Cc1ccc(OC)cc1 (centres undefined)
N#Cc1cccc(CSc2nnc(CCCO)n2-c2ccccc2)c1
CC1(C)CC[C@]2(C(=O)O[C@@H]3O[C@H](CO)[C@@H](O)[C@H](O)[C@H]3O)CC[C@]3(C)C(=CCC4[C@@]5(C)CC[C@H](O[C@@H]6O[C@H](C(=O)O)[C@@H](O[C@@H]7OC[C@H](O)[C@H](O)[C@H]7O)[C@H](O)[C@H]6O)C(C)(C)C5CC[C@]43C)C2C1 (some centres undefined)
COc1ccc(S(=O)(=O)Nc2ccc3c(c2)C(=O)N([C@H](C)CO)C[C@H](C)[C@@H](CN(C)S(C)(=O)=O)OCCCC[C@@H](C)O3)cc1
O=c1c(-c2ccc(O[C@@H]3O[C@H](CO)[C@@H](O)[C@H](O)[C@H]3O)cc2)coc2c([C@@H]3O[C@H](CO)[C@@H](O)[C@H](O)[C@H]3O)c(O)cc(O)c12
COC(=O)c1c(NC(=O)c2cc(-c3ccccn3)nc3ccc(Br)cc23)sc(C(=O)N(C)C)c1C
CNC[C@@H]1Oc2c(NC(=O)Nc3ccccc3)cccc2C(=O)N([C@@H](C)CO)C[C@@H]1C
Cc1noc(C)c1NC(=O)Nc1ccc2c(c1)CC(=O)N([C@H](C)CO)C[C@@H](C)[C@H](CN(C)S(=O)(=O)c1cccs1)O2
Cc1ccc(-c2cc(C(F)(F)F)n3nc(C(=O)NCCN4CCOCC4)c(Cl)c3n2)cc1
Cc1noc(C)c1NC(=O)N(C)C[C@@H]1OCCCC[C@@H](C)Oc2ccc(NC(=O)C3CCCCC3)cc2C(=O)N([C@H](C)CO)C[C@@H]1C
Cc1ccc(NC(=O)CSc2ncn[nH]2)c(C)c1
C[C@H]1CN([C@@H](C)CO)C(=O)Cc2cc(NC(=O)Nc3cccc4ccccc34)ccc2O[C@H]1CN(C)CC1CC1
NC(=O)CSc1nnc(-c2ccccc2F)n1-c1ccccc1
Cc1ccc(Cn2c(NCc3nc4ccccc4n3C)nc3ccccc32)cc1
